SW480 rerep – A quantitative high throughput screen for small molecules that induce DNA re-replication in SW480 colon adenocarcinoma cells; SW480 DNA re-replication, Hoechst DNA content imaging, 48 h; Potency, µM (doses to about 46.1 µM), inactives show top-dose re-replication activation, actives largely listed as activators; 340,000 compounds, 1.8% hits; AID 624297, 2012; further: % of control where 0% means no effect; nearly all actives have a fitted effect of over 55% in size
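Quantitative HTS format with DMSO vehicle controls; 48 hr drug incubation at 37 C, then 40 min Hoechst staining and scanning imager measurement at 405 nm excitation.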
HT1080 IDH1KD tx – qHTS for induction of synthetic lethality in tumor cells producing 2HG: qHTS for the HT-1080-IDH1KD cell line. HT-1080 IDH1 knockdown viability, ATP luminescence, 48 h. Potency, µM (titrated, usually from 46.1 µM), for inactives: at the top dose activity, negative = toxicity, actives largely listed as cytotoxic. 360,000 compounds, 2% hits. AID 686971, 2013;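 further: 0% = DMSO wells and -100% = cell-free medium wells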
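Assay cells: HT-1080 with IDH1 knockdown, 750 per well, RPMI/5% FBS. Exposure: 48 h at 37 °C following 2 h pre-incubation. Read: CellTiter-Glo luminescence; fitted concentration-response, curve class assigned.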
HT1080-NT tox – qHTS for induction of synthetic lethality in tumor cells producing 2HG: qHTS for the HT-1080-NT fibrosarcoma cell line; HT-1080-NT fibrosarcoma viability, CellTiter-Glo ATP luminescence, 48 h; Potency, µM (series often up to 46.1 µM), inactives show at the top dose activity, negative = less viability, most hits filed as cytotoxic; 360,000 compounds, 1.6% hits;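 further: NT is the 2HG producing partner of a matched IDH1 knockdown line; 0% = DMSO-treated cells and -100% = media-only wells without cells; nearly all actives have a fitted effect of over 55% in size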
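Viability of the 2HG-overproducing fibrosarcoma line after 48 hours of compound exposure at 37 degrees C was determined by luminescence with CellTiter-Glo, and concentration-effect curves were then fitted and categorized.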
MCF10A rereplic – A quantitative high throughput screen for small molecules that induce DNA re-replication in MCF 10a normal breast cells | MCF 10A DNA re-replication, Hoechst nuclear intensity, 48 h | Potency, µM (series often up to 46.1 µM), for the others: top-dose activity, positive = re-replication, most hits filed as activators | 350,000 compounds, 2.9% hits; further: % of control where 0% means no effect; nearly all actives have a fitted effect of over 50% in size
KB-3-1 cytotox – qHTS assay for MDR1-selective chemotherapeutics: Primary screen using the parental adenocarcinoma cell KB-3-1; AID 1347075, 2019; 400,000 compounds, 1.4% hits; KB-3-1 viability, CellTiter-Glo ATP luminescence, 72 h; Potency, µM (top dose mostly 46.1 µM), usual class: cytotoxic; further: on the % scale 0 is the no-effect control and ±100 the full control effect; nearly all actives have a fitted effect of over 60% in size
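Cytotoxicity in the drug-sensitive parental line KB-3-1 was scored as loss of CellTiter-Glo luminescence following 72 h incubation with compound. Values come from curve fitting of normalized concentration-response data.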
KB-V1 MDR tox – qHTS assay for MDR1-selective chemotherapeutics: Primary screen using the drug-selected MDR subline cells KB-V1; Potency, µM (top dose mostly 46.1 µM), actives largely listed as cytotoxic; KB-V1 MDR cells viability, CellTiter-Glo, 72 h; 400,000 compounds, 3.4% hits; further: on the % scale 0 is the no-effect control and ±100 the full control effect; nearly all actives have a fitted effect of over 60% in size
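Following 72 h at 37 degrees C with compound, KB-V1 cell viability was read by CellTiter-Glo luminescence, medium being phenol-red-free DMEM plus 10% FBS; concentration-response parameters came from normalized, curve-fitted qHTS data.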
The depositor's hits bear a star; [ ] = another dose, or the depositor's remark. Shown are actives, neighbours in structure and some others; about 8% of the full set was active somewhere. The call rests on the fitted dose curve; in most records, active means well fitted curve in the direction sought with a large enough effect; inconclusive means small, poorly fitted or top-dose-only effect, or another doubt; inactive means no such curve, though single readings can be large; an effect the other way counts as inactive or inconclusive. Potency means the concentration at half of the fitted maximal effect.

Results for COc1cc2c(cc1OC)C1(Nc3c-2c(Cc2ccccc2)nn3-c2ccccc2)C(=O)Nc2ccccc21 (stereo not drawn) ?
SW480 rerep: inconclusive; HT1080 IDH1KD tx: inconclusive; HT1080-NT tox: inconclusive; MCF10A rereplic: 6.51µM*; KB-3-1 cytotox: inconclusive; KB-V1 MDR tox: inactive

What do the screens show for `CCn1cc(C(=O)NCc2ccco2)c2cc(OC)c(OC)cc2c1=O`?
SW480 rerep: -26.2%; HT1080 IDH1KD tx: 8.5%; HT1080-NT tox: 5.6%; MCF10A rereplic: 0.0%; KB-3-1 cytotox: inactive; KB-V1 MDR tox: inactive

Results for Cc1ccc(NC(=O)c2nc(S(=O)(=O)Cc3ccccc3F)ncc2Cl)cc1 ?
KB-3-1 cytotox: inactive; KB-V1 MDR tox: inconclusive

What do the screens show for `CCCCC/C(C=O)=C/c1ccccc1`?
SW480 rerep: 2.4%; MCF10A rereplic: 0.1%

What do the screens show for `C/C(CC(C)(C)C1CCCCC1)=N\NC(N)=S`?
SW480 rerep: 8.9%; HT1080 IDH1KD tx: inconclusive; HT1080-NT tox: 5.01µM*; MCF10A rereplic: 0.5%; KB-3-1 cytotox: inactive; KB-V1 MDR tox: inconclusive

What do the screens show for `Cc1cc2c3c(c1)C(C)(c1ccccc1)CC(C)(C)N3C(=O)C21C(C#N)=C(N)OC2=C1C(=O)CC(C)(C)C2` (stereo not drawn)?
SW480 rerep: 18.1%; HT1080 IDH1KD tx: 17.8µM*; HT1080-NT tox: -1.1%[9.24 µM]; MCF10A rereplic: inconclusive; KB-3-1 cytotox: inconclusive; KB-V1 MDR tox: 20.6µM*

Results for CCOC(=O)Nc1ccc2c(c1)N(C(=O)CCN(CC)CC)c1ccccc1CC2 ?
SW480 rerep: -0.3%; HT1080 IDH1KD tx: -23.3%; HT1080-NT tox: inconclusive; MCF10A rereplic: 9.4%; KB-3-1 cytotox: inactive; KB-V1 MDR tox: inactive

How did CC(=O)Nc1ccc(NC(=O)c2nc(S(=O)(=O)Cc3cccc(C)c3)ncc2Cl)cc1 do in these assays?
SW480 rerep: inconclusive; HT1080 IDH1KD tx: 5.8µM*; HT1080-NT tox: 9.2µM*; MCF10A rereplic: 17.5%; KB-3-1 cytotox: 5.17µM*; KB-V1 MDR tox: inconclusive

How did CC(=O)N1CCN(S(=O)(=O)c2cccc(C(=O)OCC(=O)N3CC(=O)Nc4ccccc43)c2)CC1 do in these assays?
SW480 rerep: -41.4%; HT1080 IDH1KD tx: -2.7%; HT1080-NT tox: -1.1%; MCF10A rereplic: -3.2%[9.22 µM]; KB-3-1 cytotox: inactive; KB-V1 MDR tox: inactive

Results for O=C(N/N=C/C1CC=CCC1)c1ccc(O)cc1O (stereo not drawn) ?
SW480 rerep: -7.3%; HT1080 IDH1KD tx: 1.4%; HT1080-NT tox: 10.2%; MCF10A rereplic: 1.0%; KB-3-1 cytotox: inactive; KB-V1 MDR tox: inactive

What do the screens show for `CCCCn1cnc2c([nH]c3cc(OC)ccc32)c1=O`?
SW480 rerep: -2.8%; HT1080 IDH1KD tx: 24.4%; HT1080-NT tox: 23.8%; MCF10A rereplic: 11.2%; KB-3-1 cytotox: inactive; KB-V1 MDR tox: inconclusive

Results for CC(=O)c1cccc(-c2ccnc3c2CC(C(=O)Nc2ccc(F)c(Cl)c2)O3)c1 (stereo not drawn) ?
HT1080 IDH1KD tx: inconclusive; HT1080-NT tox: inconclusive; KB-3-1 cytotox: inconclusive; KB-V1 MDR tox: 20.6µM*

How did Cc1nc2ccccc2n1CC(O)COC1CCCCC1 (stereo not drawn) do in these assays?
SW480 rerep: -9.8%; HT1080 IDH1KD tx: -0.7%; HT1080-NT tox: -5.9%; MCF10A rereplic: -3.3%; KB-3-1 cytotox: inactive; KB-V1 MDR tox: 16.4µM*

How did O=C(O)c1ccc(N=Nc2c(O)[nH]c3ccccc23)cc1 do in these assays?
SW480 rerep: 23.1µM*; HT1080 IDH1KD tx: inconclusive; HT1080-NT tox: 5.8%; MCF10A rereplic: 6.2%; KB-3-1 cytotox: inconclusive; KB-V1 MDR tox: inconclusive

Results for CCCNC(=O)NNC(=O)c1cc(-c2ccc3c(c2)OCO3)nc2ccccc12 ?
SW480 rerep: inconclusive; HT1080 IDH1KD tx: 7.7%; HT1080-NT tox: 1.3%; MCF10A rereplic: -3.8%; KB-3-1 cytotox: inactive; KB-V1 MDR tox: inactive
